Measured values published in PubChem BioAssay AID1159580 (chemical genetic matrix, 2015).
Where “and” joins values, the source holds several entries; their conditions need not be identical. Identical values can stand only once. Screen size: about 5,500 compounds; about 2,000 (36%) were called active. Inconclusive results (about 18%) are left out. Cut-off read from the data, not from the text of the source: active = normalized growth mostly below about 0.91 (no sharp cut-off); inconclusive = no clear call, values can overlap the other calls; inactive = mostly above about 0.92. Some of the results follow.

Assay: chemical genetic growth profiling, strain panel (AID 1159580);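 note: tested at 20 µM; growth read once vehicle control cultures reached saturation at 30 °C; 1 = growth at the plate median or of vehicle wells; lower values mean less growth of the strain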
Conditions: S. cerevisiae deletion strains, growth OD

Measured: normalized growth

O=c1c(O)c(-c2ccc(O)cc2O)oc2cc(O)cc(O)c12
active: locus YDR069C, strain doa4, hits give low values 0.857
inactive: locus YAL013W, strain DEP1, hits give low values 1 | locus YAL021C, strain ccr4, hits give low values 0.949 | locus YAL026C, strain drs2, hits give low values 0.973 | locus YAL030W, strain snc1, hits give low values 0.99 | locus YAL040C, strain CLN3, hits give low values 1.01 | locus YBL061C, strain skt5, hits give low values 0.963 | locus YBR009C, strain hhf1, hits give low values 1 | locus YBR021W, strain FUR4, hits give low values 1.01 | locus YBR023C, strain chs3, hits give low values 1.01 | locus YBR171W, strain sec66, hits give low values 0.983 | locus YBR229C, strain ROT2, hits give low values 0.988 | locus YBR231C, strain swc5, hits give low values 0.965 | locus YBR279W, strain paf1, hits give low values 0.995 | locus YCL011C, strain gbp2, hits give low values 1 | locus YCL016C, strain dcc1, hits give low values 0.988 | locus YCL029C, strain bik1, hits give low values 1.01 | locus YCL061C, strain MRC1 (second series), hits give low values 0.986 | locus YCL061C, strain MRC1, hits give low values 0.976 | locus YCL069W, strain vba3, hits give low values 0.997 | locus YCR088W, strain abp1, hits give low values 0.991 | locus YDL005C, strain med2, hits give low values 1.01 | locus YDL035C, strain GPR1, hits give low values 0.973 | locus YDL040C, strain nat1, hits give low values 1 | locus YDL074C, strain BRE1, hits give low values 1 | locus YDL101C, strain DUN1, hits give low values 1 | locus YDL185W, strain tfp1, hits give low values 0.976 | locus YDL192W, strain arf1, hits give low values 0.974 | locus YDR001C, strain nth1, hits give low values 0.999 | locus YDR101C, strain arx1, hits give low values 1 | locus YDR137W, strain rgp1, hits give low values 1 | locus YDR150W, strain NUM1, hits give low values 0.986 | locus YDR159W, strain sac3, hits give low values 0.985 | locus YDR162C, strain NBP2, hits give low values 0.971 | locus YDR195W, strain ref2 0.964 | locus YDR297W, strain sur2, hits give low values 0.978 | locus YDR318W, strain mcm21, hits give low values 1.01 | locus YDR334W, strain swr1, hits give low values 0.956 | locus YDR335W, strain msn5, hits give low values 0.98 | locus YDR363W, strain ESC2, hits give low values 0.995 | locus YDR388W, hits give low values 0.991 | locus YDR392W, strain spt3, hits give low values 0.99 | locus YDR502C, strain sam2, hits give low values 1.02 | locus YEL003W, strain gim4, hits give low values 0.976 | locus YEL037C, strain rad23, hits give low values 0.989 | locus YEL061C, strain CIN8 (second series), hits give low values 0.992 | locus YEL061C, strain CIN8, hits give low values 0.995 | locus YER002W, strain NOP16, hits give low values 1.03 | locus YER015W, strain faa2, hits give low values 0.984 | locus YER016W, strain bim1, hits give low values 1 | locus YER110C, hits give low values 1.02 | locus YER111C, strain swi4, hits give low values 0.954 | locus YER155C, strain BEM2 (second series), hits give low values 0.977 | locus YER155C, strain BEM2, hits give low values 1.01 | locus YER167W, strain BCK2, hits give low values 0.996 | locus YFR010W, strain ubp6, hits give low values 0.916 | locus YGL078C, strain dbp3, hits give low values 1.01 | locus YGL086W, strain mad1, hits give low values 1.06 | locus YGL167C, strain pmr1, hits give low values 0.98 | locus YGL173C, strain kem1, hits give low values 0.947 | locus YGL227W, strain vid30, hits give low values 1.01 | locus YGL240W, strain doc1, hits give low values 1 | locus YGL248W, strain PDE1, hits give low values 0.966 | locus YGL253W, strain hxk2, hits give low values 0.994 | locus YGR078C, strain PAC10, hits give low values 0.97 and 1.01 | locus YGR135W, strain pre9, hits give low values 0.991 | locus YHR013C, strain ard1, hits give low values 0.962 | locus YHR027C, strain rpn1, hits give low values 0.973 | locus YHR030C, strain SLT2, hits give low values 0.993 and 0.957 | locus YHR079C, strain IRE1 (second series), hits give low values 1.02 | locus YHR079C, strain IRE1, hits give low values 0.968 | locus YHR094C, strain hxt1, hits give low values 1.02 | locus YHR129C, strain ARP1, hits give low values 0.973 | locus YHR142W, strain chs7, hits give low values 0.945 | locus YHR200W, strain rpn10, hits give low values 0.994 | locus YIL066C, strain RNR3, hits give low values 0.943 | locus YIL073C, strain SPO22, hits give low values 1.08 | locus YIL125W, strain kgd1, hits give low values 0.999 | locus YIR030C, strain dcg1, hits give low values 1.02 | locus YJL092W, strain hpr5, hits give low values 0.996 | locus YJL095W, strain BCK1 (second series), hits give low values 0.964 | locus YJL095W, strain BCK1, hits give low values 0.986 and 0.988 | locus YJL115W, strain asf1, hits give low values 0.994 | locus YJL129C, strain trk1, hits give low values 1.02 | locus YJL134W, strain LCB3, hits give low values 1.02 | locus YJL154C, strain vps35, hits give low values 1.02 | locus YJL164C, strain tpk1, hits give low values 0.975 | locus YJL166W, strain qcr8, hits give low values 0.984 | locus YJL168C, strain set2, hits give low values 1 | locus YJL187C, strain SWE1 (second series), hits give low values 0.966 | locus YJR043C, strain POL32, hits give low values 0.956 | locus YJR066W, strain TOR1, hits give low values 0.935 | locus YJR075W, strain HOC1, hits give low values 1.01 | locus YKL009W, strain mrt4, hits give low values 1.01 | locus YKL068W, hits give low values 1.01 | locus YKL085W, strain MDH1 (second series), hits give low values 0.999 | locus YKL085W, strain MDH1, hits give low values 0.999 | locus YKL160W, strain elf1, hits give low values 0.989 | locus YKL190W, strain CNB1, hits give low values 1 | locus YKR001C, strain vps1, hits give low values 1.01 | locus YKR026C, strain gcn3, hits give low values 0.975 | locus YKR091W, strain srl3, hits give low values 0.996 | locus YLL001W, strain dnm1, hits give low values 0.983 | locus YLL026W, hits give low values 1 | locus YLL041C, strain sdh2, hits give low values 0.999 | locus YLR027C, strain aat2, hits give low values 1.01 | locus YLR039C, strain RIC1, hits give low values 1.04 | locus YLR058C, strain SHM2, hits give low values 0.984 | locus YLR102C, strain apc9, hits give low values 1.01 | locus YLR113W, strain HOG1, hits give low values 1 | locus YLR221C, strain rsa3, hits give low values 0.963 | locus YLR258W, strain gsy2, hits give low values 0.985 | locus YLR262C, strain YPT6 (second series), hits give low values 0.966 | locus YLR262C, strain YPT6, hits give low values 1.06 | locus YLR268W, strain sec22, hits give low values 1.03 | locus YLR320W, strain mms22, hits give low values 0.959 | locus YLR330W, strain CHS5, hits give low values 1.01 | locus YLR342W, strain FKS1 (second series), hits give low values 0.965 | locus YLR342W, strain FKS1, hits give low values 0.974 | locus YLR357W, strain rsc2, hits give low values 0.924 | locus YLR370C, strain arc18, hits give low values 0.988 | locus YLR371W, strain rom2, hits give low values 0.995 | locus YLR384C, strain iki3, hits give low values 1 | locus YLR418C, strain cdc73, hits give low values 1.05 | locus YML016C, strain PPZ1, hits give low values 0.972 | locus YML032C, strain rad52, hits give low values 1 | locus YML120C, strain ndi1, hits give low values 0.994 | locus YML124C, strain tub3, hits give low values 1.02 | locus YMR058W, strain fet3, hits give low values 0.932 | locus YMR078C, strain ctf18, hits give low values 1.03 | locus YMR125W, strain sto1, hits give low values 1 | locus YMR129W, hits give low values 1.01 | locus YMR205C, strain PFK2, hits give low values 0.98 | locus YMR223W, strain ubp8, hits give low values 0.986 | locus YMR231W, strain pep5, hits give low values 0.991 | locus YMR263W, strain SAP30, hits give low values 0.996 and 1.01 | locus YMR307W, strain GAS1, hits give low values 0.942 | locus YNL067W, strain RPL9B, hits give low values 1 | locus YNL071W, strain lat1, hits give low values 1 | locus YNL128W, strain TEP1, hits give low values 1 | locus YNL175C, strain NOP13, hits give low values 1.01 | locus YNL183C, strain NPR1, hits give low values 0.961 | locus YNL197C, strain WHI3, hits give low values 1.01 | locus YNL209W, strain ssb2, hits give low values 0.991 | locus YNL224C, strain SQS1, hits give low values 1.03 | locus YNL233W, strain BNI4, hits give low values 0.988 | locus YNL248C, strain rpa49, hits give low values 0.976 | locus YNL250W, strain rad50, hits give low values 1.01 | locus YNL271C, strain bni1, hits give low values 0.993 | locus YNL298W, strain CLA4, hits give low values 1 | locus YNL307C, strain MCK1, hits give low values 1.02 | locus YNL322C, strain KRE1 (second series), hits give low values 0.987 | locus YNL322C, strain KRE1, hits give low values 1 | locus YNR049C, strain mso1, hits give low values 1 | locus YNR052C, strain pop2, hits give low values 0.992 | locus YOL006C, strain TOP1, hits give low values 1.01 | locus YOL012C, strain htz1 0.825 | locus YOL147C, strain pex11, hits give low values 1.02 | locus YOR001W, strain rrp6, hits give low values 0.996 | locus YOR061W, strain CKA2, hits give low values 0.97 | locus YOR069W, strain VPS5, hits give low values 0.992 | locus YOR070C, strain gyp1, hits give low values 0.989 | locus YOR080W, strain dia2, hits give low values 0.994 | locus YOR083W, strain WHI5 (second series), hits give low values 1.01 | locus YOR083W, strain WHI5, hits give low values 0.974 | locus YOR106W, strain vam3, hits give low values 0.931 | locus YOR136W, strain idh2, hits give low values 1.02 | locus YOR144C, strain elg1, hits give low values 1.02 | locus YOR184W, strain ser1, hits give low values 1.01 | locus YOR231W, strain MKK1, hits give low values 0.988 | locus YOR265W, strain rbl2, hits give low values 0.991 | locus YOR270C, strain vph1, hits give low values 0.872 | locus YOR290C, strain snf2, hits give low values 0.976 | locus YOR316C, strain cot1, hits give low values 1.01 | locus YPL051W, strain arl3, hits give low values 0.952 | locus YPL055C, strain LGE1, hits give low values 1 | locus YPL078C, strain atp4, hits give low values 0.994 | locus YPL106C, strain sse1, hits give low values 0.916 | locus YPL240C, strain hsp82, hits give low values 0.997 | locus YPL241C, strain CIN2, hits give low values 1 | locus YPL256C, strain CLN2, hits give low values 0.974 | locus YPR119W, strain clb2, hits give low values 1.02 | locus YPR141C, strain kar3, hits give low values 1.01 | locus YPR163C, strain tif3, hits give low values 1.02 | locus YPR167C, strain met16, hits give low values 0.995 | strain wtn01, hits give low values 1.02
